We go through 20 molecules from PubChem BioAssay AID652208 (Broad Institute, 2013).

Potency and affinity values are given separately. Values without a mark were called inactive.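 How the source made its calls: active means Loss of cell signal with fitted half-effect dose at or below twice the top valid tested dose; inconclusive means Poor fit, or flat fit from -70 to -30 percent; inactive means Half-effect above limit, rising signal, or flat within 30 percent.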

A short description of this test: viability loss in HEK293T cells – cell-based, cherry-picks, cytotoxicity control for HIV Vif inhibitor project, dose response (AID 652208).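 Further: 0% = median neutral control wells and -100% = median staurosporine control wells.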 Conditions: CellTiter-Glo luminescence, 24 h; series mostly up to 26 µM; activity change, negative = cytotoxicity: at the top concentration. (In general: ATP-based viability assays read luminescence as a measure of living cells.)
With `Cc1nnc2ccc(-c3cccc(NS(=O)(=O)c4ccccc4Cl)c3)nn12`, the “activity change, negative = cytotoxicity” value is -5.54%.
In the case of `CCOc1ccc(C(C)=O)cc1COC(=O)c1cc([N+](=O)[O-])ccc1N1CCOCC1` it was -20.4%.
In the case of `CCOC(=O)C[C@@H](C#N)NC(=O)[C@@H]1CCCN1C(=O)[C@@H](NC(=O)c1ccc(N)c(Cl)c1)C(C)(C)C` it was -8.24%; in that of `Cc1nnc2ccc(-c3ccc(NS(=O)(=O)c4ccc(F)cc4F)cc3)nn12`, -2.74%.
To `CNC(=O)c1ccc(NC(=O)c2cc(S(=O)(=O)N(C)C)ccc2N2CCCC2)cc1` belongs -3.29%; to `CCNC(=O)[C@H]1O[C@@H](n2cnc3c(N)nc(NCCc4ccc(CCC(=O)O)cc4)nc32)[C@H](O)[C@@H]1O`, 4.52%; to `C[C@@H]1CN([C@H](C)CO)C(=O)CCCn2cc(nn2)CO[C@H]1CN(C)C(=O)c1ccccc1`, 9.43%.
In the case of `CCN(CCCNC(=O)C1CCC(=O)N1Cc1ccc(C)cc1)c1cccc(C)c1` (stereo not given), the “activity change, negative = cytotoxicity” value was -8.75%.
For the molecule `CCOc1ccc(NC(=O)CN(C)C(=O)c2cc(S(=O)(=O)N3CCCCC3)ccc2Cl)cc1OCC`, the “activity change, negative = cytotoxicity” value is 9.74%.
Consider `CCOC(=O)c1c(C)[nH]c(-c2csc(N)n2)c1C`, for which the “activity change, negative = cytotoxicity” value is -20%.
As to `CC1CN(S(=O)(=O)c2cccc(C(=O)N3CCC(C(N)=O)CC3)c2)CC(C)O1` (stereo not given), the “activity change, negative = cytotoxicity” value is 5.09%.
To `NCCCCCC(=O)Nc1ccncc1` belongs -9.61%; to `O=C(NCc1ccc(OC(F)(F)F)cc1)c1cccc2c1C(=O)c1ccc(N3CCCCC3)cc1S2(=O)=O`, -23.6%; to `Cc1cccc(C)c1NC(=O)COc1ccc2c(C)c(Cc3ccccc3)c(=O)oc2c1C`, 6.84%.
To `COc1ccc2nc(N3C(=O)C(O)=C(C(=O)c4ccco4)C3c3ccccc3OC)sc2c1` (stereo not given) belongs 7.88%; to `COc1ccc(-c2csc(-c3cccnc3)n2)cc1C`, -6.7%.
To `COc1ccc(CN(C(=O)Cn2nnc(-c3ccc(C)o3)n2)C(C(=O)NCC2CCCO2)c2ccco2)cc1` (stereo not given) belongs -8.44%.
On to `O=C(O)c1ccc(S(=O)(=O)c2ccc3c(c2)C(=O)N(c2ccc(Br)cc2)C3=O)cc1`, for which the “activity change, negative = cytotoxicity” value is 4.72%.
Turning to `CCOC(=O)C1CCCN(CC(=O)Nc2c(C(=O)OC)[nH]c3ccc(Cl)cc23)C1` (stereo not given), the “activity change, negative = cytotoxicity” value was -13.6%.
To `O=C(CCc1ccccc1)Nc1ccccc1` belongs 5.54%.
